# Source: PubChem BioAssay (NCATS)
# Results filed as inconclusive are left out. A call without a number means that no potency is given here. A number with no mark means an inactive call. Activity calls are given as the source filed them. The call rests on the fitted dose curve; in most records, active means well fitted inhibition curve with a large enough effect; inconclusive means small, poorly fitted or top-dose-only effect; inactive means flat fitted curve, though single readings scatter.
# Key:
# [1] = qHTS profiling for inhibitors of Plasmodium falciparum proliferation (AID 504749); on all read-outs here: nearly all actives have a fitted effect of over 60% in size; conditions: P. falciparum in erythrocytes, SYBR Green DNA, 72 h; for activity, negative = inhibition: at 28.7 µM (top of the series)
# Procedure, shortened: (§1)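 P. falciparum-infected erythrocytes (0.3% parasitemia, 2.5% hematocrit) incubated with compound 72 h at 37 C, 5% CO2. Parasite DNA detected by SYBR Green after lysis, overnight at room temperature; normalised to 0.29 uM artemisinin and DMSO.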
# 3D7 = test: as above; conditions: P. falciparum in erythrocytes, SYBR Green DNA, 72 h; series mostly up to 28.7 µM
# Procedure, shortened: as §1
# AA1029 = test: as above; conditions: P. falciparum in erythrocytes, SYBR Green DNA, 72 h; series mostly up to 28.7 µM
# Procedure, shortened: as §1
# AS120 = test: as above; conditions: P. falciparum in erythrocytes, SYBR Green DNA, 72 h; series mostly up to 28.7 µM
# Procedure, shortened: as §1
# ATS189 = test: as above; conditions: P. falciparum in erythrocytes, SYBR Green DNA, 72 h; series mostly up to 28.7 µM
# Procedure, shortened: as §1
# ATS95 = test: as above; conditions: P. falciparum in erythrocytes, SYBR Green DNA, 72 h; series mostly up to 28.7 µM
# Procedure, shortened: as §1
# C2A = test: as above; conditions: P. falciparum in erythrocytes, SYBR Green DNA, 72 h; series mostly up to 28.7 µM
# Procedure, shortened: as §1
# CP185 = test: as above; conditions: P. falciparum in erythrocytes, SYBR Green DNA, 72 h; series mostly up to 28.7 µM
# Procedure, shortened: as §1
# CP191 = test: as above; conditions: P. falciparum in erythrocytes, SYBR Green DNA, 72 h; series mostly up to 28.7 µM
# Procedure, shortened: as §1
# CP192 = test: as above; conditions: P. falciparum in erythrocytes, SYBR Green DNA, 72 h; series mostly up to 28.7 µM
# Procedure, shortened: as §1
# CP194 = test: as above; conditions: P. falciparum in erythrocytes, SYBR Green DNA, 72 h; series mostly up to 28.7 µM
# Procedure, shortened: as §1
# CP201 = test: as above; conditions: P. falciparum in erythrocytes, SYBR Green DNA, 72 h; series mostly up to 28.7 µM
# Procedure, shortened: as §1
# CP211 = test: as above; conditions: P. falciparum in erythrocytes, SYBR Green DNA, 72 h; series mostly up to 28.7 µM
# Procedure, shortened: as §1
# CP215 = test: as above; conditions: P. falciparum in erythrocytes, SYBR Green DNA, 72 h; series mostly up to 28.7 µM
# Procedure, shortened: as §1
# CP217 = test: as above; conditions: P. falciparum in erythrocytes, SYBR Green DNA, 72 h; series mostly up to 28.7 µM
# Procedure, shortened: as §1
# CP237 = test: as above; conditions: P. falciparum in erythrocytes, SYBR Green DNA, 72 h; series mostly up to 28.7 µM
# Procedure, shortened: as §1
# CP238 = test: as above; conditions: P. falciparum in erythrocytes, SYBR Green DNA, 72 h; series mostly up to 28.7 µM
# Procedure, shortened: as §1
# 7G8 = test: as above; conditions: P. falciparum in erythrocytes, SYBR Green DNA, 72 h; series mostly up to 28.7 µM
# Procedure, shortened: as §1
# CP203 = test: as above; conditions: P. falciparum in erythrocytes, SYBR Green DNA, 72 h; series mostly up to 28.7 µM
# Procedure, shortened: as §1
# Potency means the concentration at half of the fitted maximal effect.
structure (smiles),measurement,setting,value
CCCOC(=O)c1ccc(O)cc1,"activity, negative = inhibition",[1]; parasite line A,4.05%
same,"activity, negative = inhibition",[1]; parasite line B,3.75%
same,Potency,3D7,inactive
same,Potency,AA1029,inactive
same,Potency,AS120,inactive
same,Potency,ATS189,inactive
same,Potency,ATS95,inactive
same,Potency,C2A,inactive
same,Potency,CP185,inactive
same,Potency,CP191,inactive
same,Potency,CP192,inactive
same,Potency,CP194,inactive
same,Potency,CP201,inactive
same,Potency,CP211,inactive
same,Potency,CP215,inactive
same,Potency,CP217,inactive
same,Potency,CP237,inactive
same,Potency,CP238,inactive
CC(=O)[C@]1(O)Cc2c(O)c3c(c(O)c2[C@@H](O[C@H]2C[C@H](N)[C@H](O)[C@H](C)O2)C1)C(=O)c1c(O)cccc1C3=O,Potency,[1]; parasite line A,7.08 µM (active)
same,Potency,[1]; parasite line B,12.6 µM (active)
same,Potency,3D7,3.16 µM (active)
same,Potency,7G8,1.12 µM (active)
same,Potency,AA1029,7.08 µM (active)
same,Potency,AS120,7.94 µM (active)
same,Potency,ATS189,10 µM (active)
same,Potency,ATS95,7.08 µM (active)
same,Potency,CP191,6.31 µM (active)
same,Potency,CP192,13.5 µM (active)
same,Potency,CP194,13.5 µM (active)
same,Potency,CP211,10.7 µM (active)
same,Potency,CP215,12 µM (active)
same,Potency,CP237,2.51 µM (active)
O=c1[nH]c2ccccc2n1CCCN1CCN(C(c2ccccc2)c2ccccc2)CC1,"activity, negative = inhibition",[1]; parasite line A,-13.9%
same,Potency,7G8,7.08 µM (active)
same,Potency,C2A,inactive
same,Potency,CP201,inactive
same,Potency,CP237,8.91 µM (active)
Nc1cc(-c2ccncc2)c[nH]c1=O,"activity, negative = inhibition",[1]; parasite line A,17.9%
same,"activity, negative = inhibition",[1]; parasite line B,15.4%
same,Potency,3D7,inactive
same,Potency,AA1029,inactive
same,Potency,AS120,inactive
same,Potency,ATS189,inactive
same,Potency,ATS95,inactive
same,Potency,C2A,inactive
same,Potency,CP185,inactive
same,Potency,CP191,inactive
same,Potency,CP192,inactive
same,Potency,CP194,inactive
same,Potency,CP201,inactive
same,Potency,CP211,inactive
same,Potency,CP215,inactive
same,Potency,CP217,inactive
same,Potency,CP237,inactive
same,Potency,CP238,inactive
COc1cc(/C=C/C(=O)N2CCN(CC(=O)N3CCCC3)CC2)cc(OC)c1OC,"activity, negative = inhibition",[1]; parasite line A,1.12%
same,"activity, negative = inhibition",[1]; parasite line B,8.7%
same,Potency,3D7,inactive
same,Potency,7G8,10 µM (active)
same,Potency,AA1029,inactive
same,Potency,ATS189,inactive
same,Potency,ATS95,inactive
same,Potency,C2A,inactive
same,Potency,CP185,inactive
same,Potency,CP191,inactive
same,Potency,CP192,inactive
same,Potency,CP194,inactive
same,Potency,CP201,inactive
same,Potency,CP211,inactive
same,Potency,CP215,inactive
same,Potency,CP217,inactive
same,Potency,CP237,inactive
same,Potency,CP238,inactive
CCOc1ccc2nc(S(N)(=O)=O)sc2c1,"activity, negative = inhibition",[1]; parasite line A,-5.98%
same,Potency,3D7,inactive
same,Potency,7G8,inactive
same,Potency,AA1029,inactive
same,Potency,AS120,inactive
same,Potency,ATS189,inactive
same,Potency,C2A,inactive
same,Potency,CP185,inactive
same,Potency,CP191,inactive
same,Potency,CP192,inactive
same,Potency,CP194,inactive
same,Potency,CP201,inactive
same,Potency,CP215,inactive
same,Potency,CP217,inactive
same,Potency,CP237,inactive
same,Potency,CP238,inactive
NC(=O)C(c1ccccc1)(c1ccccc1)[C@@H]1CCN(CCc2ccc3c(c2)CCO3)C1,"activity, negative = inhibition",[1]; parasite line A,-17.4%
same,"activity, negative = inhibition",[1]; parasite line B,-5.16%
same,Potency,3D7,inactive
same,Potency,7G8,11.2 µM (active)
same,Potency,ATS189,inactive
same,Potency,C2A,inactive
same,Potency,CP192,inactive
CC(N)C(=O)OC(C)(C)Cc1ccc(Cl)cc1 (stereo not drawn),"activity, negative = inhibition",[1]; parasite line A,3.68%
same,"activity, negative = inhibition",[1]; parasite line B,0.818%
same,Potency,3D7,inactive
same,Potency,7G8,10 µM (active)
same,Potency,C2A,inactive
same,Potency,CP191,inactive
same,Potency,CP192,inactive
same,Potency,CP237,4.47 µM (active)
Oc1c(Br)cc(Br)c2cccnc12,"activity, negative = inhibition",[1]; parasite line A,-4.99%
same,"activity, negative = inhibition",[1]; parasite line B,-18.5%
same,Potency,3D7,inactive
same,Potency,AA1029,inactive
same,Potency,ATS189,inactive
same,Potency,ATS95,inactive
same,Potency,C2A,inactive
same,Potency,CP185,inactive
same,Potency,CP191,inactive
same,Potency,CP192,inactive
same,Potency,CP194,inactive
same,Potency,CP201,inactive
same,Potency,CP203,inactive
same,Potency,CP211,inactive
same,Potency,CP215,inactive
same,Potency,CP217,inactive
same,Potency,CP237,inactive
same,Potency,CP238,inactive
CCCCCCCCCCCCCCCC(=O)OC(C)C,Potency,3D7,inactive
same,Potency,7G8,inactive
same,Potency,AA1029,inactive
same,Potency,AS120,inactive
same,Potency,ATS189,inactive
same,Potency,ATS95,inactive
same,Potency,C2A,inactive
same,Potency,CP185,inactive
same,Potency,CP191,inactive
same,Potency,CP192,inactive
same,Potency,CP194,inactive
same,Potency,CP201,inactive
same,Potency,CP203,inactive
same,Potency,CP211,inactive
same,Potency,CP215,inactive
same,Potency,CP217,inactive
same,Potency,CP237,inactive
same,Potency,CP238,inactive
CN1[C@@H](CC(=O)c2ccccc2)CCC[C@H]1C[C@H](O)c1ccccc1,"activity, negative = inhibition",[1]; parasite line A,-28.5%
same,Potency,[1]; parasite line B,12.6 µM (active)
same,Potency,3D7,inactive
same,Potency,7G8,8.91 µM (active)
same,Potency,AA1029,11.2 µM (active)
same,Potency,AS120,12.6 µM (active)
same,Potency,C2A,inactive
same,Potency,CP201,inactive
same,Potency,CP211,inactive
same,Potency,CP237,7.94 µM (active)
CCCCCCCCCCCCCCCCCC(=O)O,"activity, negative = inhibition",[1]; parasite line A,-10.1%
same,"activity, negative = inhibition",[1]; parasite line B,-2.97%
same,Potency,3D7,inactive
same,Potency,7G8,inactive
same,Potency,AA1029,inactive
same,Potency,AS120,inactive
same,Potency,ATS189,inactive
same,Potency,ATS95,inactive
same,Potency,C2A,inactive
same,Potency,CP185,inactive
same,Potency,CP191,inactive
same,Potency,CP192,inactive
same,Potency,CP194,inactive
same,Potency,CP201,inactive
same,Potency,CP215,inactive
same,Potency,CP217,inactive
same,Potency,CP237,inactive
same,Potency,CP238,inactive
